The full ranking holds about 5,400 compounds; the median of “IFI” is about 2, and the highest 2% start at about 22. Shown is part of a subset that was picked to be rich in the highest values.

The text below walks through data of ChEMBL document CHEMBL1156829.

This experiment can be described thus: NOVARTIS: Inhibition Frequency Index (IFI) - the number of HTS assays where a compound showed > 50% inhibition/induction, expressed as a percentage of the number of assays in which the compound was tested. It counts as functional.
With `C=CC1CN2CCC1C(C(O)c1ccnc3ccc(OC)cc13)C2` (stereo unspecified), the IFI was found to be 2.29%. `CC1OC(=O)C(C(C)C)NC(=O)C(C(C)C)OC(=O)C(C(C)C)NC(=O)C(C)OC(=O)C(C(C)C)NC(=O)C(C(C)C)OC(=O)C(C(C)C)NC(=O)C(C)OC(=O)C(C(C)C)NC(=O)C(C(C)C)OC(=O)C(C(C)C)NC1=O` (stereo unspecified) gave an IFI of 27.7%.

In the case of `COc1ccc2c(c1)CC1c3c(cc4c(c3-2)OCO4)CCN1C` (stereo unspecified), the IFI was 25%. For `COc1cc2c3c(c4cc(OC)c(OC)cc4c2cc1OC)CN1CCC[C@@H]1C3`, the IFI was determined as 5.26%. The figure for `CC1=C[C@H]2O[C@@H]3C[C@H]4OC(=O)C=CC=C[C@H]([C@@H](C)O)OCC[C@@H](C)[C@H](O)C(=O)OC[C@@]2(CC1)[C@]4(C)[C@@]31CO1` is 24.5%; for `C=C[C@H]1CN2CC[C@H]1C[C@@H]2[C@@H](OC(=O)C(C)C)c1ccnc2ccccc12` it is 1.67%; for `O=C(NNC(=O)c1csnn1)c1ccc(C(F)(F)F)cc1` it is 3%. As for `Cn1ccnc1C(=O)NNc1ncc(C(F)(F)F)cc1Cl`, the IFI turned out to be 13.3%. Consider `CC1(C)CN=C(NCc2ccccc2Cl)S1`, for which the IFI was 0%. With `C/C(=C\c1csc(C)n1)[C@@H]1C[C@@H]2O[C@@H]2CCC[C@H](C)C(O)[C@@H](C)C(=O)C(C)(C)[C@@H](O)CC(=O)O1` (stereo partly specified), the IFI is 6.9%. As for `O=C1c2ccccc2-c2nc3nnnn3nc21`, the IFI worked out at 42.9%.

`CCCN[P+](CC(C)C)(NCCC)NCCC` yielded an IFI of 10.9%. In turn, `CS/C(Cl)=C(/NC(C)=O)[P+](c1ccccc1)(c1ccccc1)c1ccccc1` had an IFI of 5.34%. `C=CC1CN2CCC1CC2C(OC(=O)C1CC1)c1ccnc2ccccc12` (stereo unspecified): the IFI came out at 0%. In turn, `O=C(NNc1cccc(F)n1)C(F)(F)F` gave an IFI of 1.25%. On to `CCC(C)(O)C(=O)O[C@H]1C(=O)OC2CC3C(C)=C[C@H](O)[C@@H](O)[C@]3(C)C3C24CO[C@]3(O)[C@H](O)[C@H](C)C14` (stereo partly specified), for which the IFI is 7.69%. For `Cc1nc(Oc2ccc3ccc(=O)oc3c2)c2c3c(sc2n1)CCCCC3`, the IFI was determined as 0%. Consider `CCOC(=O)CN(N=O)C1=C(N2CC2)C(=O)c2ccccc2C1=O`, for which the IFI worked out at 30.8%. As to `C=C[C@H]1CN2CC[C@H]1C[C@H]2[C@H](OC(=O)CCCC)c1ccnc2ccccc12`, the IFI was 4.59%. `COC1=CC(C)=C[C@@H](C)[C@@H](O)[C@H](C)CC(C)=CC=C[C@H](OC)[C@@H](C(C)C(O)[C@H](C)[C@@]2(O)C[C@@H](O)[C@H](C)[C@@H](C(C)C)O2)OC1=O` (stereo partly specified) returned an IFI of 19.6%. Compound `CC1=CC[C@@H](/C(C)=C/c2csc(C)n2)OC(=O)C[C@H](O)C(C)(C)C(=O)[C@H](C)[C@@H](O)[C@@H](C)CCC1` gave an IFI of 5.66%. For `C=C[C@H]1CN2CC[C@H]1C[C@H]2[C@H](OC(=O)c1cccc([N+](=O)[O-])c1)c1ccnc2ccccc12`, the IFI was 0.926%.

In turn, `CO/C(=C\C(N)=O)C(C)C(/C=C/c1csc(-c2csc(C(C)/C=C/C=C/C(C)C)n2)n1)OC` (stereo unspecified) came in with an IFI of 11.5%. `C=C[C@H]1CN2CC[C@H]1C[C@H]2[C@H](OC(=O)CC)c1ccnc2ccccc12` came in with an IFI of 1.87%. Under `OC1(c2ccc(Br)cc2)CCN(C2CCN(CCc3ccccc3)CC2)CC1` stands 4.1%; under `COc1ccccc1N1CCN(Cc2cc(C)c(C)cc2O)CC1`, 2.94%; under `c1ccc(CCNC2CCN(Cc3ccccc3)CC2)cc1`, 0%.

As to `COc1cc2c(cc1O)CC[n+]1cc3c(OC)c(OC)ccc3cc1-2`, the IFI was 0%. The figure for `CCN1CCC(N2CCC(n3c(Cc4ccccc4OC)nc4cc(F)ccc43)CC2)CC1` is 1.7%; for `COC(=O)[C@]1(C)CC[C@]2(C)CC[C@]3(C)C4=CC=C5C(=CC(=O)C(O)=C5C)[C@]4(C)CC[C@@]3(C)[C@@H]2C1` it is 21.4%.

For the compound `CC(Cc1ccccc1)NCc1ccccc1O` (stereo unspecified), the IFI was 3.12%.

Turning to `CC[C@H]1CN2CCc3cc(OC)c(OC)cc3[C@@H]2C[C@@H]1C[C@H]1NCCc2cc(O)c(OC)cc21`, the IFI amounted to 32.3%.

Compound `C=C[C@H]1CN2CC[C@H]1C[C@H]2[C@H](OC(C)=O)c1ccnc2ccccc12` had an IFI of 1.89%. In turn, `Cc1c2ccccc2c(C)c2ccccc12` had an IFI of 3.76%. `CCC(C)N1CCN(Cc2cccc(OC)c2OC)CC1` (stereo unspecified) came in with an IFI of 3.17%. The figure for `Cn1ncnc2c(=O)n(C)c(=O)nc1-2` is 26.7%; for `CCn1nc(/C=C/c2ccccc2)nc2c(=O)n(C)c(=O)nc1-2` it is 16.7%; for `O=C1CN=C(c2ccccc2Cl)c2cc(Cl)ccc2N1Cc1cccc([N+](=O)[O-])c1` it is 1.92%. The figure for `CNC1CC2OC(C)(C1OC)n1c3ccccc3c3c4c(c5c6ccccc6n2c5c31)C(=O)NC4O` (stereo unspecified) is 28.6%. Consider `CCOC(=O)c1c(S(=O)(=O)Nc2ccc(C(C)(C)C)cc2)c(-c2ccccc2)n(-c2ccccc2)c1C`, for which the IFI is 3.09%. Consider `CC[C@H]1CN2CCc3cc(OC)c(OC)cc3[C@@H]2C[C@@H]1C[C@H]1NCCc2cc(OC)c(OC)cc21`, for which the IFI worked out at 23.8%. The figure for `CCN1C(=Cc2sc3ccccc3[n+]2CC)[Se]c2ccccc21` is 22.6%; for `CCOc1ccc2nccc([C@@H](O)[C@@H]3C[C@@H]4CCN3C[C@@H]4CC)c2c1` it is 3.82%. With `CC=C[C@H]1O[C@@](O)([C@@H](C)C(O)C(C)[C@H]2OC(=O)C(OC)=CC(C)=C[C@@H](C)[C@@H](O)[C@@H](C)[C@@H](O)C(C)CC(C)=CC=C[C@@H]2OC)C[C@@H](O[C@H]2C[C@@H](O)[C@H](OC(N)=O)[C@@H](C)O2)[C@@H]1C` (stereo partly specified), the IFI was 15.5%. The compound `CN1C[C@@H](CSc2ccccn2)C=C2c3cccc4[nH]cc(c34)C[C@H]21` came in with an IFI of 4.88%. For the compound `CC1=CC(=O)OC[C@]23C[C@H](O)C(C)=C[C@H]2O[C@@H]2C[C@@H](OC(=O)C=CC=CC(=O)OCC1)[C@@]3(C)[C@]21CO1`, the IFI came to 22.6%.
